Screening results: PubChem, National Center for Advancing Translational Sciences (NCATS)
NPC1 promoter act: qHTS Assay for NPC1 Promoter Activators; Huh7 NPC1 promoter luciferase reporter, 24 h; Potency, µM (top dose mostly 9.22 µM), most hits filed as activators; actives 2.4% (n = 320,000); AID 485313, 2010; note: nearly all actives have a fitted effect of over 60% in size
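Luciferase expression driven by the NPC1 promoter was measured in stably transfected Huh7 cells after a 24 h compound incubation, using a luciferase reagent and a luminescence read.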
FLuc modulator: qHTS profiling assay for firefly luciferase inhibitor/activator using purifed enzyme and Km concentrations of substrates (counterscreen for miR-21 project) | Luciferin 4-monooxygenase (Photinus pyralis), P08659 | purified FLuc, Km substrates, luminescence inhibition | Potency, µM (doses to about 57.5 µM), usual class: inhibitors | actives 6.9% (n = 360,000); note: nearly all actives have a fitted effect of over 55% in size
Target sequence (P08659 whole entry, looked up): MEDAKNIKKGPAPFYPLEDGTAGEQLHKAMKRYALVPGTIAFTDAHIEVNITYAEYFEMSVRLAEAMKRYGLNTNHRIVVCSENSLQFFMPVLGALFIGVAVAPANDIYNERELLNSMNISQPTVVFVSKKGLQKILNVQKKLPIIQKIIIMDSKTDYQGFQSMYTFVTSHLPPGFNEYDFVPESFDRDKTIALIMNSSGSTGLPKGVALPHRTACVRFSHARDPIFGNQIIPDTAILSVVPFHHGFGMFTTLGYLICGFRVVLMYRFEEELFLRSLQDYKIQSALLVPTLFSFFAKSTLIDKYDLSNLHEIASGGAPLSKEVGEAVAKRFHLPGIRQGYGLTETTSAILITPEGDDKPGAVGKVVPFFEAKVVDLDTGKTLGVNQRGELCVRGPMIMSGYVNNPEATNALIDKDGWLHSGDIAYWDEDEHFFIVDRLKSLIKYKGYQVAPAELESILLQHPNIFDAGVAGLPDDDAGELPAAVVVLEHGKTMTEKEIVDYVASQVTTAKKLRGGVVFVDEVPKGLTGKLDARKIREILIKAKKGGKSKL
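Purified P. pyralis luciferase, 10 nM final, with Km-level 10 uM D-luciferin and 10 uM ATP in 50 mM Tris acetate pH 7.5, 10 mM Mg acetate, 0.01% Tween-20, 0.05% BSA; 6-point qHTS titration about 60 µM downward; luminescence read.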
Rab9 promoter act: qHTS Assay for Rab9 Promoter Activators | Huh7 Rab9 promoter-luciferase reporter, luminescence, 24 h | Potency, µM (top dose mostly 9.22 µM), actives largely listed as activators | actives 2.8% (n = 320,000); note: nearly all actives have a fitted effect of over 60% in size
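Measured in stably transfected Huh7 cells bearing a Rab9 promoter–luciferase construct: 24 h compound treatment at 37 °C, followed by luminescence detection.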
SMN2 splice enh: qHTS Assay for Enhancers of SMN2 Splice Variant Expression; actives 2.8% (n = 210,000); Potency, µM (top dose mostly 46.1 µM), most hits filed as activators; HEK293 SMN2-luciferase splicing reporter, luminescence, 30-36 h; AID 1458, 2008; note: nearly all actives have a fitted effect of over 55% in size
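HEK293 cells carry an SMN2 minigene-luciferase reporter in which exon 7 inclusion puts luciferase in frame. Cells were seeded at 2000 cells/well, attached for 10-12 hours, then exposed to compounds for 30-36 hours at 37C before ONE-Glo luminescence.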
ELG1 genotox: qHTS screen for small molecules that induce genotoxicity in human embryonic kidney (HEK293T) cells expressing luciferase-tagged ELG1; actives 1.3% (n = 330,000); AID 504466, 2011; Potency, µM (doses to about 46 µM), usual class: activators; HEK293T ELG1-luciferase reporter, luminescence, 16 h; note: nearly all actives have a fitted effect of over 60% in size
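16 hr compound incubation (37 °C, 5% CO2) of HEK293T cells carrying luciferase-tagged ELG1; luciferase then measured by ONE-Glo luminescence after 30 min at RT.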
ELG1 repair inh: qHTS screen for small molecules that inhibit ELG1-dependent DNA repair in human embryonic kidney (HEK293T) cells expressing luciferase-tagged ELG1. HEK293T ELG1-luciferase reporter, luminescence, 16 h; DNA damage induced by 5-fluorouridine. Potency, µM (doses to about 46.1 µM), hits mostly inhibitors. actives 2.3% (n = 330,000). AID 504467, 2011; note: nearly all actives have a fitted effect of over 55% in size
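Luminescence from the luciferase reporter, measured 30 min after ONE-Glo reagent at room temperature, was the read-out. Beforehand, 2,000 cells per well were exposed for 16 hr at 37 °C to 5-fluorouridine together with compound or vehicle.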
Numbers stand for hits; 0 = inactive; ? = inconclusive; - = not tested or not shown; [ ] = remark or other dose. Shown are actives, neighbours in structure and some others; about 9.2% of the full set was active somewhere. Calls come from the whole dose curve; as a rule, active = well fitted curve in the direction sought with a large enough effect; inconclusive = small, poorly fitted or top-dose-only effect, or another doubt; inactive = no such curve, though single readings can be large; an effect the other way counts as inactive or inconclusive.

SMILES | NPC1 promoter act | FLuc modulator | Rab9 promoter act | SMN2 splice enh | ELG1 genotox | ELG1 repair inh
Cc1cc(C)n(-c2nc(NCCC(C)C)c3c4c(sc3n2)COC(C)(C)C4)n1 | 0 | 0 | 0 | 0 | 0 | 18µM
CN(C)C(=O)c1ccc2c(c1)N(CC(=O)NCc1ccccc1Cl)C(=O)C1CCCCN21 (configuration not stated) | - | 0 | - | - | - | -
C=CCNC(=O)/C(C#N)=C/c1ccc(SC)cc1 | 0 | 12µM | 0 | 0 | 0 | 0
Clc1ccc(SCc2cc(-c3ccccc3)no2)cc1 | 0 | ? | 0 | 0 | 0 | ?
COc1ccc(/C=N/NC(=O)c2nn(-c3ccc(Cl)cc3)c(=O)c3c(N)scc23)cc1 | 0 | ? | 0 | 0 | 0 | 0
O=C(Nc1ccccc1Cl)c1csc(-c2cccnc2)n1 | 2.82µM | 12µM | 2.82µM | - | 0 | ?
O=C(O)c1ccc(-c2nnn(Cc3ccccc3F)n2)cc1 | 0 | 0 | 0 | - | 0 | 0
CN1CC(C(=O)Nc2ccc(F)c(Cl)c2)CC1=O (configuration not stated) | 0 | 0 | 0 | - | 0 | 0
Clc1ccc(/C(Cc2nc3ccccc3[nH]2)=N\Nc2ccccc2)cc1 | 3.55µM | 13.5µM | 2.82µM | - | ? | ?
CN(c1ccccc1)S(=O)(=O)c1nnc(NC(=O)c2cccs2)s1 | - | 1.07µM | - | - | - | -
O=C(N/N=C/c1cccnc1)c1ccc(O)cc1 | 0 | ? | 0 | - | 0 | 0
O=C(OCC(=O)N1CCN(C(=O)c2ccco2)CC1)c1cn(-c2ccccc2)nc1-c1ccccc1 | 0 | 17µM | 0 | 0 | 0 | ?
Nc1c(C(=O)c2cccs2)oc2ccccc12 | ? | 15µM | 0 | ? | 0 | ?
COc1ccc(-c2cc(C(=O)N3CCCCC3C)no2)cc1OC (configuration not stated) | - | 0 | - | 0 | - | -
O=C(CN1C(=O)c2ccccc2S1(=O)=O)c1ccccc1Cl | 0 | 3µM | ? | - | 0 | ?
Cc1cccc2c(C(=O)N3CCN(c4ccccn4)CC3)cc(-c3cccc(Br)c3)nc12 | 0 | 0 | 0 | - | 0 | 15µM
Cc1c(S(=O)(=O)N(C)C2CCCCC2)c(=O)n(C)c(=O)n1C | 0 | 0 | 0 | - | 0 | 0
CCOC(=O)C(=O)Nc1ccc(OCc2ccccc2)cc1 | 0 | ? | 0 | - | 0 | 0
O=C(c1cc2c(s1)CCCC2)n1cccn1 | 0 | 21.3µM | 0 | 0 | 0 | 0
Nc1cc(Cl)c(NC2=NCCN2)c(Cl)c1 | 0 | - | 0 | 0 | - | -
CC(=O)Nc1ccc(S(=O)(=O)N2CCN(c3ccc(C)c(C)c3)CC2)cc1 | - | 0 | - | 0 | - | -
Cc1ccccc1OCC(=O)Nc1cccc(NC(=O)c2ccco2)c1 | 0 | 11µM | ? | 0 | 0 | 0
Cc1ccc2c(CN3CCN(S(=O)(=O)c4ccc5c(c4)OCCO5)CC3)cc(=O)oc2c1C | 0 | 0 | 0 | 0 | 0 | 15µM
COc1ccc(S(=O)(=O)N2CCCC(C(=O)Nc3ccc(OC)c(OC)c3)C2)cc1 (configuration not stated) | 0 | 0 | 0 | 0 | 0 | ?
COC(=O)c1cc2sc(C)cc2n1Cc1ccc(F)cc1Cl | - | 0 | - | 0 | - | -
SMILES | NPC1 promoter act | FLuc modulator | Rab9 promoter act | SMN2 splice enh | ELG1 genotox | ELG1 repair inh
O=C(NC1CC(=O)N(c2ccc(F)cc2)C1)c1ccc(S(=O)(=O)N2CCOCC2)cc1 (configuration not stated) | - | 0 | - | - | - | -
COc1ccc(Nc2nc(N)nc(CSc3nncn3C)n2)cc1 | 0 | 15µM | ? | 0 | 21µM | ?
Cc1cccc(NC(=O)CSc2nnc3[nH]c(=O)cc(C)n23)c1C | - | 0 | - | - | - | -
Cn1c(SCc2ccccc2)nnc1-c1ccc2c(c1)OCO2 | ? | ? | ? | 22.4µM | 18.4µM | ?
COc1ccccc1Nc1c2c(nc3ccccc13)CCC2 | 0 | 0 | 0 | - | 0 | ?
COc1ccc(-c2nc(CNC(=O)Nc3ccccc3)c(C)o2)c(OC)c1 | - | 0 | - | - | - | -
O=C(O)CC[P+](c1ccccc1)(c1ccccc1)c1ccccc1 | - | - | - | 0[9.22 µM] | - | -
O=C1N=C(N2CCOCC2)S/C1=C1\C(=O)N(Cc2ccccc2)c2ccccc21 | 2.82µM | 0.675µM | 1.58µM | 0 | ? | ?
Cc1ccc(N/N=C/c2ccc3c(c2)OCCO3)cc1Cl | 0 | 23.9µM | 0 | 20µM | ? | ?
CCOc1cc(C(=O)OCC(=O)c2c(C)[nH]c3ccccc23)ccc1OCC(=O)N1CCOCC1 | 0 | 0 | 0 | 0 | 0 | 16µM
CN(c1cccc(NC(=O)c2ccc(Cl)c(S(=O)(=O)N3CCOCC3)c2)c1)S(C)(=O)=O | 0 | 0 | 0 | - | 0 | 23µM
CN(CC(=O)Nc1ccc(F)c(F)c1F)C(=O)c1cc(-c2ccncc2)nc2ccccc12 | 0 | 0 | 0 | - | 0 | 23.1µM
COc1cccc(COC(=O)C2CC(=O)N(Cc3ccc(C)cc3)C2)c1OC (configuration not stated) | 0 | 0 | 0 | - | 0 | 0
O=C(NC1CC1)c1scc2c1OCCO2 | 0 | 0 | 0 | 0 | 0 | 16.4µM
